Experimental data published in PubChem BioAssay (NCATS).
Inconclusive results are not listed. The source made the active and inactive calls. Unless noted, the call rests on the fitted dose curve; in most records, active means well fitted curve in either direction with a large enough effect (not every such curve was filed as active); inconclusive means small, poorly fitted or top-dose-only effect, or another doubt; inactive means flat fitted curve, though single readings scatter.

What was measured:
[1] = AP1 Signaling Pathway (AID 357); conditions: ME-180 AP-1-bla reporter, EGF-induced, beta-lactamase ratio, 5 h; at 17.2 µM (top of the series) unless noted; further: on the % scale 0 is the no-effect control and ±100 the full control effect
Method in brief: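 ME-180 cells with beta-lactamase reporter under AP-1 response element, stimulated with EC50 EGF; compounds tested in titration series, 5 h at 37 °C. CCF4 substrate added 2.5 h at room temperature; 460/530 nm emission ratio gave %activity and AC50.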

[2] = NFAT Signaling Pathway (AID 444); conditions: Jurkat NFAT-bla M1, carbachol, beta-lactamase ratio, 5 h; at 17.2 µM (top of the series) unless noted;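 further: carbachol stimulus at about its EC50 of 1 µM final; on the % scale 0 is the no-effect control and ±100 the full control effect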
Method in brief: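 Jurkat cells carrying an NFAT-driven β-lactamase reporter and co-transfected muscarinic M1 receptor were treated with compound plus carbachol (1 uM final, an EC50 level) for 5 h at 37 °C. CCF4 loading followed for 1 h at RT; 460/530 nm ratio gave %activity.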

[3] = Stat Signaling Pathway (AID 446);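 further: ME-180 cervical cancer cells given 40 pM IL-6 alongside compound; SIE-controlled beta-lactamase reporter measured as 460/530 nm FRET emission ratio; on the % scale 0 is the no-effect control and ±100 the full control effect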
Method in brief: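 Screening format detects activators and inhibitors alike: ME-180 SIE-bla cells stimulated at 40 pM IL-6 for 5 hrs with compound, then dual-emission beta-lactamase read at 405 nm excitation.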

[4] = molecular target: Glucocorticoid receptor (Homo sapiens) (UniProt P04150); test: GR-GFP Redistribution (AID 450;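 active means compounds whose dose series gives a full or clear partial fitted curve of increased nuclear translocation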; further: potency means the concentration at half of the fitted maximal effect); conditions: U2OS GR-GFP nuclear translocation, laser cytometry, 2 h
Glucocorticoid receptor (Homo sapiens), sequence (P04150 whole entry, looked up): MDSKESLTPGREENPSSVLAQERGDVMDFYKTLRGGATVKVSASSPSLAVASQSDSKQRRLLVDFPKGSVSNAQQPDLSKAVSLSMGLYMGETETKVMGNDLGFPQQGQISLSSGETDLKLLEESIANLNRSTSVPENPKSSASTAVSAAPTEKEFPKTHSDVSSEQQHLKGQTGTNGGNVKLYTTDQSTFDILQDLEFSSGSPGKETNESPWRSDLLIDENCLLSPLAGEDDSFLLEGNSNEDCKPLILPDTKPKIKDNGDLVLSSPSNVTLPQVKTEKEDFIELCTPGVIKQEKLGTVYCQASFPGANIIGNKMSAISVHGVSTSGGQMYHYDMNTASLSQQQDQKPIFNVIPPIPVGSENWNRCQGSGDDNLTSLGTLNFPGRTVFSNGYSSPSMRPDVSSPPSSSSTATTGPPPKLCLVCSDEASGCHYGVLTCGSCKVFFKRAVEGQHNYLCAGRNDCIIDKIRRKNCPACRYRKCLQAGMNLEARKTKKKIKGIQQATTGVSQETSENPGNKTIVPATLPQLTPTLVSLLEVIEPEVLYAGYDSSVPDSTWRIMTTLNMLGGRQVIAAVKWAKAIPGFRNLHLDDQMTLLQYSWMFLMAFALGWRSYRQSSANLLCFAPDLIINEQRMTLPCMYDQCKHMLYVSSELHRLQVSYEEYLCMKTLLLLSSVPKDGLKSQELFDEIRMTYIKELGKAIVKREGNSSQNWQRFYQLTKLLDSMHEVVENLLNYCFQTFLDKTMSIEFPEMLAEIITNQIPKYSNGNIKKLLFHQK

CC1(C)NCCN2C(=O)CSC21 (centres undefined)
inactive: activity change, negative = inhibition [1] 17.6% | activity change, negative = inhibition [2] 0.762% | outcome [3] | Potency [4] > 20.6 µM

CCCCSP1(=S)NCCCO1 (centres undefined)
inactive: activity change, negative = inhibition [1] 2.22% | activity change, negative = inhibition [2] 1.86% | outcome [3] | Potency [4] > 20.6 µM

C[C@H]1CCCC(=O)CCCCCc2cc(O)cc(O)c2C(=O)O1
inactive: activity change, negative = inhibition [1] -29.6% | activity change, negative = inhibition [2] 22.4% | outcome [3] | Potency [4] > 20.6 µM

O=c1[nH]c(=O)n(CCc2ccccc2)c(O)c1C=NCCCn1ccnc1
inactive: activity change, negative = inhibition [1] -11% | activity change, negative = inhibition [2] -27.5% | outcome [3] | Potency [4] > 20.6 µM

COc1ccc(C2SCC(=O)Nc3c2c(=O)[nH]n3C2CCCCC2)cc1 (centres undefined)
inactive: activity change, negative = inhibition [1] -14.7% | activity change, negative = inhibition [2] 0.11% | outcome [3] | Potency [4] > 20.6 µM

C=CCn1c(O)c(C=NCCN(C)C)c(=O)[nH]c1=O
inactive: activity change, negative = inhibition [1] 1.63% | activity change, negative = inhibition [2] -6.46% | outcome [3] | Potency [4] > 20.6 µM
